# Experimental data published in PubChem BioAssay (NCATS).
# “And” between values parts separate entries of the source, which are not always exact repeats. Identical values can stand only once. Records with an inconclusive call do not appear. A call without a number means that no potency is given here. Values without a mark were called inactive. The source made the active and inactive calls. Calls come from the whole dose curve; as a rule, active = well fitted curve in the direction sought with a large enough effect; inconclusive = small, poorly fitted or top-dose-only effect, or another doubt; inactive = no such curve, though single readings can be large; an effect the other way counts as inactive or inconclusive.
# Legend:
# [1] = target: Cytochrome P450 3A7 (Homo sapiens) (UniProt P24462); test: Cytochrome P450 family 3 subfamily A member 7 (CYP3A7) small molecule antagonists: luciferase biochemical qHTS assay (AID 1963596); note: nearly all actives have a fitted effect of over 40% in size; note: potency is the fitted concentration of half-maximal effect
# Method in brief: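 Recombinant CYP3A7 P450-Glo luminescent assay: enzyme-proluciferin substrate mix preincubated with compound 10 min at room temperature, reaction started with NADPH regeneration system for 1 h. Luciferin detected by luminescence; ketoconazole as positive control.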
# [2] = Viability qHTS for spleen associated tyrosine kinase inhibitor (SYKi) drug resistant MV4-11 cells (AID 1963824); note: nearly all actives have a fitted effect of over 35% in size; note: potency is the fitted concentration of half-maximal effect
# Method in brief: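 CellTiter-Glo luminescence, read 10 min after reagent addition, reports viability after a 72 hr compound exposure. Cells are an MV4-11 line made resistant to SYK inhibition, seeded at 500 per well onto compound-containing plates.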
# [3] = Quantitative highthroughput screen to assess conditional lethalithy of NOMO1 cells grown in RPMI1640 with untreated serum (RPMI+s) (AID 1963876); note: nearly all actives have a fitted effect of over 35% in size; note: potency is the fitted concentration of half-maximal effect
# Method in brief: (§1)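 Each medium arm—HPLM with 10% dialyzed FBS, or RPMI1640 with 5 mM glucose and 10% untreated or dialyzed FBS—was screened against an 11-point, 3-fold compound titration for 48 h at 37 °C, with CellTiter-Glo luminescence as endpoint.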
# [4] = Quantitative highthroughput screen to assess conditional lethalithy of NOMO1 cells grown in RPMI1640 with dialyzed fetal bovine serum (RPMI+ds) (AID 1963877); note: nearly all actives have a fitted effect of over 30% in size; note: potency is the fitted concentration of half-maximal effect; for Viability: series mostly up to about 46 µM
# Method in brief: as §1
# [5] = Quantitative highthroughput screen to assess conditional lethalithy of NOMO1 cells grown in Human Plasma-Like Medium with dialyzed fetal bovine serum (HPLM+ds) (AID 1963878); note: nearly all actives have a fitted effect of over 35% in size; note: potency is the fitted concentration of half-maximal effect
# Method in brief: as §1
# [6] = Quantitative highthroughput screen to assess conditional lethalithy of P12 Ichikawa cells grown in Human Plasma-Like Medium with dialyzed fetal bovine serum (HPLM+ds) (AID 1963879); conditions: Potency: viability; note: nearly all actives have a fitted effect of over 35% in size; note: potency is the fitted concentration of half-maximal effect; for Viability: series mostly up to about 46 µM
# Method in brief: as §1
# [7] = Quantitative highthroughput screen to assess conditional lethalithy of P12 Ichikawa cells grown in RPMI1640 with dialyzed fetal bovine serum (RPMI+ds) (AID 1963880); conditions: Potency: P12-Ichikawa viability; note: nearly all actives have a fitted effect of over 35% in size
# Method in brief: as §1
# [8] = Quantitative highthroughput screen to assess conditional lethalithy of P12 Ichikawa cells grown in RPMI1640 with untreated serum (RPMI+s) (AID 1963881); conditions: Potency: viability
# Method in brief: as §1
# [9] = Quantitative highthroughput screen to assess conditional lethalithy of SEM cells grown in Human Plasma-Like Medium with dialyzed fetal bovine serum (HPLM+ds) (AID 1963882)
# Method in brief: as §1
# [10] = Quantitative highthroughput screen to assess conditional lethalithy of SEM cells grown in RPMI1640 with unreated serum (RPMI+s) (AID 1963883); note: nearly all actives have a fitted effect of over 35% in size
# Method in brief: as §1
# [11] = Quantitative highthroughput screen to assess conditional lethalithy of SEM cells grown in RPMI1640 with dialyzed fetal bovine serum (RPMI+ds) (AID 1963884)
# Method in brief: as §1
# [12] = Cellular viability qHTS for adrenocortical cancer (ACC) cell line NCI-H295R (AID 1963990); note: nearly all actives have a fitted effect of over 60% in size
# Method in brief: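 Readout: CellTiter-Glo luminescence, 20 min RT. Exposure: 48 h, 37C/5% CO2. Cells: NCI-H295R, ITS-DMEM serum-free. Range: up to 46 uM. Analysis: 4PL fit, IC50 plus efficacy.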
# [13] = Cellular viability qHTS for adrenocortical cancer (ACC) cell line SW-13 (AID 1963989); conditions: SW-13 ACC cells viability, CellTiter-Glo, 48 h; activity (max response): stronger effect = lower value; note: nearly all actives have a fitted effect of over 65% in size; note: potency is the fitted concentration of half-maximal effect;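 for activity (max response): cells grown in serum-free medium with ITS supplement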
# Method in brief: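 Compound titrations (up to 46 uM final, in DMSO) were applied to SW-13 cells for 48 h at 37C/5% CO2. Reading used CellTiter-Glo after 20 min at room temperature; fitted curves yielded IC50 and efficacy.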
# Cytochrome P450 3A7 (Homo sapiens), sequence (P24462 whole entry, looked up): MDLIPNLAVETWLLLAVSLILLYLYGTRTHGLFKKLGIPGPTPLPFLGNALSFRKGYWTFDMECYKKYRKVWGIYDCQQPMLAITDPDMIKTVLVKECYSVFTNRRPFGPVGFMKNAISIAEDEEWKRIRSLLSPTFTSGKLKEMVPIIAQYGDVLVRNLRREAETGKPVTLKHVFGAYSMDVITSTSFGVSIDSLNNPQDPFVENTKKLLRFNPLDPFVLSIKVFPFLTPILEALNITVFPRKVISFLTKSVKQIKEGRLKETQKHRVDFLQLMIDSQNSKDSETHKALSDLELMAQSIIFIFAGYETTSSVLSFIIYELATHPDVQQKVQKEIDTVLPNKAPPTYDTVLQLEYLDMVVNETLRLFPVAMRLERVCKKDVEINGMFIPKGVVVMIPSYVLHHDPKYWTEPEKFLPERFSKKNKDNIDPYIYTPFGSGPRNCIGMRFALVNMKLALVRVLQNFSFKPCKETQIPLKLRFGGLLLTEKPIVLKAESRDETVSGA
compound,measurement,setting,value
FC(F)(F)c1ccccc1-c1cc(C(F)(F)F)c2nc(C3=NOC4(CCCCC4)C3)[nH]c2c1,Potency,[1],inactive
same,Potency,[2],16.4 µM (active)
COc1ccccc1N1CCN(CC[C@@](C)(C(=O)C2CCCCC2)c2ccccc2)CC1,Potency,[1],inactive
same,Potency,[2],14.6 µM (active)
CCN(CC)CCCC(C)Nc1nc(C)cc(Nc2ccc3nc(C)cc(N)c3c2)n1 (stereo not drawn),Potency,[1],inactive
same,Potency,[2],16.6 µM (active)
same,Potency,[3],inactive
same,Potency,[4],inactive
same,Potency,[5],inactive
same,Potency,[6],inactive
same,Potency,[7],inactive
same,Potency,[8],inactive
same,Potency,[9],inactive
same,Potency,[10],inactive
same,Potency,[11],inactive
same,Potency,[12],inactive
CNC(=O)c1ccc(-c2cnc3ncc(Cc4ccc5ncccc5c4)n3n2)cc1F,Potency,[1],inactive
same,Potency,[2],2.06 µM (active)
same,Potency,[3],inactive
same,Potency,[4],inactive
same,Potency,[5],inactive
same,Potency,[6],inactive
same,Potency,[7],inactive
same,Potency,[8],inactive
same,Potency,[9],inactive
same,Potency,[10],inactive
same,Potency,[11],inactive
same,activity (max response),[13],0.555%
same,Potency,[12],inactive
CNS(=O)(=O)Cc1ccc2[nH]cc(CCN(C)C)c2c1,Potency,[1],inactive
same,Potency,[2],inactive
same,Potency,[3],inactive
same,Potency,[4],inactive
same,Potency,[5],inactive
same,Potency,[6],inactive
same,Potency,[7],inactive
same,Potency,[8],inactive
same,Potency,[9],inactive
same,Potency,[10],inactive
same,Potency,[11],inactive
same,activity (max response),[13],3.13%
Cn1c2ccc(NC(=O)c3ccccc3)cc2c(=O)n2nc(C(=O)O)cc12,Potency,[1],inactive
same,Potency,[2],inactive
COc1ccc(CC2c3cc(OC)c(OC)cc3CC[N+]2(C)CCC(=O)OCCCCCOC(=O)CC[N+]2(C)CCc3cc(OC)c(OC)cc3C2Cc2ccc(OC)c(OC)c2)cc1OC (stereo not drawn),Potency,[1],inactive
same,Potency,[2],18.6 µM (active)
same,Potency,[3],3.68 µM (active)
same,Potency,[4],4.63 µM (active)
same,Potency,[5],1.64 µM (active)
same,viability,[6],93.9% [at 5.15 µM]
same,viability,[7],106% [at 5.15 µM]
same,viability,[8],89.9% [at 5.15 µM]
same,activity (max response),[13],-11.7%
Cn1cc(-c2ccc(F)c(C(F)(F)F)c2)nc1C1CCN(c2ncnc3[nH]ncc23)CC1,Potency,[1],inactive
same,Potency,[2],inactive
same,Potency,[3],inactive
same,Potency,[4],inactive
same,Potency,[5],inactive
same,Potency,[6],inactive
same,Potency,[7],inactive
same,Potency,[8],inactive
same,Potency,[9],inactive
same,Potency,[10],inactive
same,activity (max response),[13],13.1%
C1COC(NC(C2CC2)C2CC2)=N1,Potency,[1],inactive
same,Potency,[2],inactive
same,Potency,[3],inactive
same,Potency,[4],inactive
same,Potency,[5],inactive
same,Potency,[6],inactive
same,Potency,[8],inactive
same,activity (max response),[13],14.7% and 0.392%
same,Potency,[12],inactive
COc1cc(OC)c(NC(=O)c2ccc(Cc3cc4c(cc3C)C(C)(C)CCC4(C)C)o2)c(OC)c1,Potency,[1],inactive
same,Potency,[2],11.6 µM (active)
Cc1cc(CS(=O)(=O)c2ccccc2)cc(OCc2ccc(CN3CCCC3CO)cc2)c1 (stereo not drawn),Potency,[1],inactive
same,Potency,[2],14.6 µM (active)
CC1COc2c(N3CCN(C)CC3)c(F)cc3c(=O)c(C(=O)O)cn1c23 (stereo not drawn),Potency,[1],inactive
same,Potency,[2],8.41 µM (active)
same,Potency,[3],inactive
same,Potency,[4],inactive
same,Potency,[5],inactive
same,Potency,[6],inactive
same,Potency,[7],inactive
same,Potency,[8],inactive
same,Potency,[9],inactive
same,Potency,[10],inactive
same,Potency,[11],inactive
same,activity (max response),[13],4.41% and 9.62%
same,Potency,[12],inactive
Nc1ccc(C(=O)Nc2ccccc2N)cc1,Potency,[1],17.4 µM (active)
same,Potency,[2],7.5 µM (active)
CC(=O)NS(=O)(=O)c1ccc(N)cc1,Potency,[1],inactive
same,Potency,[2],inactive
NC(=O)c1ccccc1O,Potency,[1],inactive
same,Potency,[2],inactive
COc1ccc(Sc2ccc(NC(=O)c3ccccc3Cl)cc2C#N)cc1,Potency,[1],inactive
same,Potency,[2],25.9 µM (active)
C[C@H]1CO[C@@H]2Cn3cc(C(=O)NCc4ccc(F)cc4F)c(=O)c(O)c3C(=O)N12,Potency,[1],inactive
same,Potency,[2],7.31 µM (active)
Cn1ncnc1COc1nn2c(-c3cc(F)ccc3F)nnc2cc1C(C)(C)C,Potency,[1],4.47 µM (active)
same,Potency,[2],inactive
CCOC(=O)c1ncn2c1CN(C)C(=O)c1cc(F)ccc1-2,Potency,[1],inactive
same,Potency,[2],inactive
same,Potency,[3],inactive
same,Potency,[4],inactive
same,Potency,[5],20.9 µM (active)
same,Potency,[6],3.72 µM (active)
same,activity (max response),[13],10.7% and 8.93%
same,Potency,[12],inactive
O=C(N[C@@H]1CCCc2c1cnn2-c1ccc(F)cc1F)c1ccccn1,Potency,[1],inactive
same,Potency,[2],14.6 µM (active)
OCc1cccnc1,Potency,[1],inactive
same,Potency,[2],inactive
same,activity (max response),[13],0.385%
CN1CCN(c2ccc(OC(F)(F)F)c(Nc3ncc4c(n3)-c3c(c(C(N)=O)nn3CCO)CC4)c2)CC1,Potency,[1],inactive
same,Potency,[2],20.6 nM (active) and 46.8 nM (active)
same,Potency,[13],0.1 µM (active)
N[C@@H](C(=O)N[C@@H]1C(=O)N2C(C(=O)O)=C(Cl)CS[C@H]12)c1ccccc1,"activity change, negative = inhibition",[1],-8.83% [at 11.5 µM]
same,Potency,[2],0.686 µM (active)
same,Potency,[3],inactive
same,Potency,[5],inactive
same,Potency,[6],inactive
same,Potency,[7],inactive
same,Potency,[8],inactive
same,Potency,[9],inactive
same,Potency,[10],inactive
same,Potency,[11],inactive
same,activity (max response),[13],7.53%
same,"activity change, negative = viability loss",[12],-18.4% [at 9.17 µM]
Cc1c(F)cc2c(=O)c(C(=O)O)cn3c2c1CCC3C (stereo not drawn),Potency,[1],inactive
same,Potency,[2],inactive
same,activity (max response),[13],-2.48%
same,Potency,[12],inactive
